Results taken from PubChem BioAssay.
A number with no mark means an inactive call. The rule behind the calls is not given here.

target: Pantothenate synthetase (Mycobacterium tuberculosis (strain ATCC 25618 / H37Rv)) (UniProt P9WIL5); assay: Coupled enzyme confirmation of inhibitors against recombinant Mtb PanC (AID 375); conditions: coupled enzyme assay; at 10 µM, stronger effect = higher value;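 note: 0% = full reaction with vehicle and 100% = no enzyme background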
Sequence (P9WIL5 whole entry, looked up): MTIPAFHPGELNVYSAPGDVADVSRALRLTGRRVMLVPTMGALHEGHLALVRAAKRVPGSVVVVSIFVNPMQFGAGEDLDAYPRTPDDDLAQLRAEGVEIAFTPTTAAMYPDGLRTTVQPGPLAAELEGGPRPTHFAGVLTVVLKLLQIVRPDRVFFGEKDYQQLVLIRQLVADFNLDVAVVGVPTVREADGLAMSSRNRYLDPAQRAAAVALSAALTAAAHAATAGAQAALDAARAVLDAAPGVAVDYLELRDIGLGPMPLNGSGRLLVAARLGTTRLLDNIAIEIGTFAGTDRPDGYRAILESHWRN

Row | SMILES | inhibition [%]
1 | COC(=O)CCC(=O)Nc1cccc(Cl)c1 | 0
2 | O=S(=O)(NCC1CCCO1)c1cc(Cl)ccc1Br (stereo not given) | 0
3 | COc1ccc(Cl)cc1NC(=O)c1oc(C)nc1C | 4
4 | CC1CC(C)CN(c2ncnc3c2cnn3-c2ccc(Cl)cc2)C1 (stereo not given) | 1
5 | N#Cc1c(NC(=O)CSc2nnnn2C2CCCC2)sc2c1CCCC2 | 7
6 | Cn1c(=O)c2c(nc(NCc3ccccc3)n2CCCc2ccccc2)n(C)c1=O | 0
7 | COc1ccc(-n2c(SCC(=O)Nc3ccc(C(=O)O)cc3)nnc2-c2cccs2)cc1 | 0
8 | CCCCn1nnnc1SCC(=O)Nc1cccc(C)n1 | 1
9 | Cc1sc(NC(=O)CSc2nnc(COc3ccccc3)n2C)c(C#N)c1C | 6
10 | C=CCn1c(C)cc(C(=O)CSc2nc3ccccc3o2)c1C | 9
11 | NC(=O)OCC(COC(N)=O)c1ccccc1 | 1
12 | CCCCCc1nnc(NC(=O)Cc2cccs2)s1 | 0
13 | O=S(=O)(c1ccc(F)cc1)N1CCC(N2CCCC2)CC1 | 0
14 | CCCNS(=O)(=O)c1ccc(OCC(=O)NCc2ccco2)cc1 | 2
15 | COc1cc(C2Oc3cc(C4Oc5cc(O)cc(O)c5C(=O)C4O)ccc3OC2CO)ccc1O (stereo not given) | 0
16 | CCNC(=O)N(C(=O)NCC)n1c(C)nnc1C | 0
17 | CC(=O)OC(C)C[N+](C)(C)C (stereo not given) | 3
18 | Cc1cc(NC(=O)Cn2cnc3c2c(=O)n(C)c(=O)n3C)n(-c2ccccc2)n1 | 0
19 | O=C(CSc1nnc(COc2ccc(Cl)cc2)o1)N1CCN(c2ccccc2)CC1 | 0
20 | NC(=O)c1c(NC(=O)CN2CCCC2)sc2c1CCCC2 | 4

Row | SMILES | inhibition [%]
21 | Cc1c(NC(=O)CCc2ccc(S(=O)(=O)N3CCOCC3)cc2)c(=O)n(-c2ccccc2)n1C | 2
22 | Cn1cnc(S(=O)(=O)Nc2ccc(C(F)(F)F)cc2)c1 | 0
23 | O=C(CSc1nnc2sc3ccccc3n12)c1ccco1 | 0
24 | CCN(CC(=O)Nc1ccc2c(c1)CCC2)Cc1nc2ccccc2c(=O)[nH]1 | 4
25 | O=C(Cn1nc(Cc2ccncc2)c2ccccc2c1=O)N1CCc2ccccc2C1 | 0
26 | CCOC(=O)N1CCC(N2C(=O)c3ccccc3C2Nc2ccc3c(C)cc(=O)oc3c2)CC1 (stereo not given) | 4
27 | Cc1cnc(NC(=O)CSc2nnc(-c3ccccc3)n2Cc2ccccc2)s1 | 0
28 | O=C(CSc1nnnn1-c1ccccc1)Nc1nsc(-c2ccc(Cl)cc2)n1 | 0
29 | CC(=O)Nc1ccc(S(=O)(=O)n2nc(C)cc2C)cc1 | 0
30 | CN(C1CCCCC1)S(=O)(=O)c1ccc(S(=O)(=O)N2CCN(CCC#N)CC2)cc1 | 6
31 | CCc1nc2scc(-c3ccccc3)c2c(=O)n1N | 5
32 | COc1cc2c(cc1OC)C(c1ccccc1O)N(C1CC(=O)N(c3ccccc3)C1=O)CC2 (stereo not given) | 0
33 | Cc1cc(C)c(NC(=O)Cn2cc3c(n2)CCCC3)c(C)c1 | 0
34 | CCCS(=O)(=O)N1CCN(C(=O)c2cccs2)CC1 | 0
35 | O=C(O)c1oc2ccccc2c1-n1cccc1 | 6
36 | CC12CCC(C(=O)N3CCCCC3)(CC1=O)C2(C)C (stereo not given) | 0
37 | O=C(CSc1nc2ccccc2n1CC(=O)N1CCCC1)Nc1nccs1 | 0
38 | CC(C)OC(=O)C1C2C=CC3(CN(Cc4cccs4)C(=O)C13)O2 (stereo not given) | 0
39 | CC(C)NCC(O)COc1ccc(CC(N)=O)cc1 (stereo not given) | 0
40 | CCOC(=O)N1CCN(C(=O)c2ccc3c(=O)n(CCc4ccccc4)c(=O)[nH]c3c2)CC1 | 0
